71 compounds from PubChem BioAssay AID1024 (Sanford-Burnham Center for Chemical Genomics, 2008) can be followed below.

Out of some 96,000 compounds screened, about 1,400 (1.5%) were called active.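 The calls were made as follows: active = activation factor of 2 or more for CYP2C9 at a 5 µM dose; inactive = the rest.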 For the sample, actives were picked, then their nearest neighbours and some compounds at random.

The target of the assay is Cytochrome P450 2C9 (Homo sapiens) (UniProt P11712). Nature of the assay: human CYP2C9 activators, primary screen, biochemical, luminescence (AID 1024).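 Also: 0 = sulfaphenazole-blocked wells and 1 = vehicle-only wells.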 The settings on record: recombinant CYP2C9, luciferin-H conversion, at 5 µM, stronger effect = higher value, factor 1 = untreated enzyme, 0 = blocked.
Cytochrome P450 2C9 (Homo sapiens), sequence (P11712 whole entry, looked up): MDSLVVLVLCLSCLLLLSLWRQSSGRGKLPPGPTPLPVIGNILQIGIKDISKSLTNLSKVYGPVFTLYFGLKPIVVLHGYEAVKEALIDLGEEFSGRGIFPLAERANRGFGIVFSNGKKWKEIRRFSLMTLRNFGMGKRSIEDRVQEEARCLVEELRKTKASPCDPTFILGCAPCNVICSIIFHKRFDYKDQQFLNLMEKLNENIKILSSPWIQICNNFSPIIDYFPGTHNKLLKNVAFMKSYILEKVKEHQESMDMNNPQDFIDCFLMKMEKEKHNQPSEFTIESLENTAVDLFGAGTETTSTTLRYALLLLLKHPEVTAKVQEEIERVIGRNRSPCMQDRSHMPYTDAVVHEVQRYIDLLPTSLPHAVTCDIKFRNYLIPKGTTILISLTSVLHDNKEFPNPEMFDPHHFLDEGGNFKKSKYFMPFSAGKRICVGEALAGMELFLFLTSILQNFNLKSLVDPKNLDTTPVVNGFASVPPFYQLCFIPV
With `COc1ccc(NC(=O)C2CCCN(S(=O)(=O)c3cccc4cccnc34)C2)cc1OC` (stereo unspecified), the activation factor was 1.2 (inactive).
For `CSc1ccccc1NC(=O)c1cc(C2CC2)on1` the value was 2.4 (active).
Take `O=C(Nc1nccs1)C1CCCN1S(=O)(=O)c1cccc2cccnc12` (stereo unspecified): the activation factor is 0.5 (inactive).
For `COc1ccc(S(=O)(=O)NC(CC(=O)NCc2ccccc2OC)c2ccco2)cc1` (stereo unspecified), the activation factor is 1.4 (inactive).
For the compound `O=C(c1cc(-c2ccc(O)cc2)on1)N1CCCc2ccccc21`, the activation factor is 0.4 (inactive).
For `CC(=O)Nc1ccc(S(=O)(=O)N2CCCC2C(=O)O)cc1` (stereo unspecified), the activation factor is 1.1 (inactive).
For `Cc1nn(C)c(Oc2ccccc2)c1CCNS(=O)(=O)c1ccc(F)cc1` the value was 0.5 (inactive); for `O=[N+]([O-])c1ccc(NCCCN2CCOCC2)c(Cl)c1`, 0.9 (inactive); for `COc1ccc(S(=O)(=O)N2CCCC(C(=O)N3CCN(C)CC3)C2)cc1C` (stereo unspecified), 1.2 (inactive).
On to `CC(=O)N/C(=C/c1ccc(Cl)cc1)C(=O)NCCc1c[nH]c2ccccc12`, for which the activation factor was 2.7 (active).
To `COc1ccc(S(=O)(=O)Nc2ccc(F)cc2)c(C)c1C` belongs 0.3 (inactive).
For the compound `COC(=O)c1cc(Cl)c(NC(=O)c2ccco2)cc1OC`, the activation factor is 2.4 (active).
For `COC(=O)/C=C/C(=O)NCc1ccco1` the value was 1 (inactive); for `O=C(CCc1ccc(S(=O)(=O)N2CCOCC2)cc1)Nc1ccc2ccccc2c1`, 0.4 (inactive).
As for `O=C(CC1OC(=O)c2ccccc21)NC1CCCCC1` (stereo unspecified), the activation factor was 2 (active).
To `Cc1nc(C)c(C(=O)Nc2cccc(C)c2C)o1` belongs 1 (inactive); to `Nc1ccc(Oc2ccc(Cl)cc2)cc1`, 0.8 (inactive); to `O=C(Nc1ccccc1C(F)(F)F)c1cc(-c2ccc(O)cc2)on1`, 3.3 (active).
To `COc1ccc(NCc2nnc(SCc3ccccc3)n2-c2ccc(OC)cc2)cc1` belongs 0.4 (inactive).
To `FC(F)(F)c1cccc(-c2cc3ccccc3nc2N2CCCC2)c1` belongs 0.9 (inactive); to `N#Cc1ccsc1NC(=O)CN1CCCCC1`, 1.2 (inactive); to `C=CCNC(=O)c1cc(-c2ccccc2O)on1`, 1.5 (inactive).
Turning to `O=C(C(NS(=O)(=O)c1cccc2nsnc12)c1ccccc1)N1CCN(c2ccccc2)CC1` (stereo unspecified), the activation factor is 0 (inactive).
To `COc1cccc(NC(=O)c2ccccc2SC)c1` belongs 1 (inactive); to `C=CCc1cccc2cc(C(=O)N3CCN(C(=O)OCC)CC3)c(=O)oc12`, 2.1 (active); to `O=C(NNC(=O)c1cccnc1)Nc1ccccc1`, 1.1 (inactive).
Consider `CC1CCN(C(NC(=O)c2ccco2)C(=O)c2ccccc2)CC1` (stereo unspecified), for which the activation factor was 0.3 (inactive).
To `Cc1cc(OCCOc2cccc3cccnc23)c(C)cc1Cl` belongs 2.7 (active).
For `CC1CC(C)CN(S(=O)(=O)c2cccc(C(=O)N3C(=O)c4cccc(N)c4C3=O)c2)C1` (stereo unspecified) the value was 0.9 (inactive).
For `Cc1ccc2nc(SCc3nnc(-c4ccccc4[N+](=O)[O-])o3)c(C#N)cc2c1` the value was 0.8 (inactive); for `CCOC(=O)Nc1ccc(S(=O)(=O)N(C)C(C)C)cc1`, 0.7 (inactive); for `Cc1ccsc1/C=C1\SC(N2CCOCC2)=NC1=O`, 1.2 (inactive).
`CCOc1ccc(NC(=O)C2CC(=O)N=C(N)S2)cc1` (stereo unspecified): the activation factor is 1 (inactive).
For `CCc1cc(C(c2ccccc2OC)N2CCOCC2)c(NC(=O)c2ccccc2)s1` (stereo unspecified) the value was 0.1 (inactive); for `O=C(CCS(=O)(=O)c1cccc2nsnc12)N1CCN(c2ccccc2F)CC1`, 2.4 (active); for `CCN(CC)c1ccc(/C=N/Nc2nc(C)cc(=O)[nH]2)cc1`, 1.2 (inactive).
To `COc1ccc(Cl)cc1C(=O)Nc1ccc(N(C)C(C)=O)cc1` belongs 3.1 (active); to `COc1ccc(Cl)cc1C(=O)NCc1cn(C)nc1C`, 1 (inactive); to `Cc1cc(C)nc(NC(=O)C(C)N2C(=O)c3ccccc3C2=O)n1` (stereo unspecified), 1.2 (inactive).
For `CCOc1ccccc1NC(=O)Nc1cc(OC)ccc1OC` the value was 1 (inactive).
Consider `O=C(NCCCN1CCN(C2CCCCC2)CC1)Nc1ccccc1C(F)(F)F`, for which the activation factor was 1 (inactive).
For `CC(C)C(=O)Nc1cccc(C(=O)Nc2ccc3c(c2)OCO3)c1` the value was 0.4 (inactive); for `O=C(NC1CCCCC1)C1c2ccccc2C(=O)N1Cc1ccco1` (stereo unspecified), 0.9 (inactive); for `COc1ccc2oc(=O)c(C(=O)O)cc2c1`, 1.1 (inactive).
To `COc1ccc(NC(=O)Nc2ccc3nsnc3c2)cc1` belongs 0.8 (inactive); to `O=C(Cn1nc(C(F)(F)F)c2c1CCC2)NCc1ccc(F)cc1`, 3.2 (active); to `COc1ccc(C(=O)N2CCc3cc(OC)c(OC)cc3C2c2cccc([N+](=O)[O-])c2)cc1` (stereo unspecified), 0.4 (inactive).
For `CSc1nc(-c2ccco2)nn1C(=O)CCc1ccccc1` the value was 1.1 (inactive).
As for `N#Cc1ccc(-c2ccc(Cl)cc2)nc1Oc1ccc(F)cc1`, the activation factor was 0.9 (inactive).
To `C=CCn1c(COc2cccc3cccnc23)nnc1SCC(=O)OC` belongs 4.1 (active); to `COc1ccc(NC(=O)CN2CCN(S(=O)(=O)c3ccc(F)cc3)CC2)cc1Cl`, 0.8 (inactive).
To `COc1ccc(S(=O)(=O)N2CCC(C(=O)N3CCc4ccccc4C3)CC2)cc1OC` belongs 0.5 (inactive); to `O=C(NCc1cccs1)C1CCN(S(=O)(=O)c2ccc3c(c2)OCCO3)CC1`, 2.7 (active); to `COc1ccccc1NC(=O)/C=C/C(N)=O`, 1.2 (inactive).
To `CCOC(=O)N1CCN(C(=O)c2cc3c(ccc4ccccc43)oc2=O)CC1` belongs 0.5 (inactive); to `COc1cccc(C(=O)Nc2ccc(N3CCCC3)cc2)c1`, 0.9 (inactive); to `Cc1ccc(S(=O)(=O)NCC(=O)OCC(=O)N2CCc3ccccc32)cc1`, 1.3 (inactive).
`O=C(CCCCn1c(=O)[nH]c2ccccc2c1=O)NCc1ccc2c(c1)OCO2`: the activation factor was 0.3 (inactive).
As to `Cc1cccc(N(CC(=O)Nc2ccc(-c3nc4ccc(C)cc4s3)cc2)S(C)(=O)=O)c1`, the activation factor was 0.9 (inactive).
Consider `Cc1cc(C)nc(NC(=O)Nc2ccccc2C(F)(F)F)n1`, for which the activation factor is 2.9 (active).
Consider `COc1ccccc1CNS(=O)(=O)c1ccc(C)cc1`, for which the activation factor is 2.6 (active).
As for `CC(NC(=O)c1cc(-c2ccccc2)on1)c1ccccc1` (stereo unspecified), the activation factor is 1.2 (inactive).
As to `COc1ccccc1-c1nnc(SCC(=O)N2CC(C)CC(C)C2)o1` (stereo unspecified), the activation factor is 3.9 (active).
For `Cc1cccc(C)c1NC(=O)CCS(=O)(=O)c1cccc2nsnc12` the value was 1 (inactive).
In the case of `COc1cccc(C(=O)NNC(=O)c2ccccc2Br)c1`, the activation factor is 2.8 (active).
For `CC(=O)Cc1nsc(NC(=O)c2csc3c2CCCC3)n1`, the activation factor was 0.7 (inactive).
For `COc1ccc(NC(=O)C2CCCN(S(=O)(=O)c3cccc4cccnc34)C2)cc1` (stereo unspecified) the value was 1.5 (inactive).
With `CCOC(=O)c1c(NC(=O)c2ccc(N3CCOCC3)c([N+](=O)[O-])c2)sc(C)c1C`, the activation factor is 0.9 (inactive).
For `CCOc1ccc(S(=O)(=O)N2CCCCCC2)c2ccccc12` the value was 1.5 (inactive); for `CN1OC(COC(=O)c2ccc(Cl)cc2)CC1c1ccccc1` (stereo unspecified), 0.6 (inactive).
For `Cc1ccc(CNC(=O)C2CC(c3ccccc3[N+](=O)[O-])=NO2)o1` (stereo unspecified) the value was 1.2 (inactive).
